Inconclusive results are not listed. Values without a mark were called inactive. Calls of active or inactive are those of the source. Calls follow the shape of the full dose curve. A value given as a limit tells only on which side of the number the result lay.
Potency is read from the fitted curve at half-maximal effect.

This assay in a line: Cell Viability - MRC5 (AID 434).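 Also: potency reflects cytotoxicity seen as loss of intracellular ATP.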 The note with it: MRC5 lung fibroblast viability, qHTS. The source says:
NIH Chemical Genomics Center [NCGC]
NIH Molecular Libraries Screening Centers Network [MLSCN]
National Institutes of Environmental Health Sciences [NIEHS]
National Toxicology Program [NTP]
We have developed a 1536-well cell-based assay for quantitative high throughput screening (qHTS) against a number of cell lines to determine in vitro cytotoxicity of small molecules. This particular assay uses the MRC5 cell line which is derived from normal human lung fibroblasts.
NCGC Assay Protocol Summary:
The CellTiter-Glo luminescent cell viability assay (Promega) is a homogeneous method to measure the number of viable cells in culture. The end point readout of this assay is based on quantitation of intracellular ATP, an indicator of metabolic activity, using the luciferase reaction. Luciferase catalyzes the oxidation of beetle Luciferin to oxyluciferin and light in the presence of ATP. The luminescent signal is proportional to amount of ATP present.
Using the CellTiter-Glo luminescent cell viability assay, the amount of cellular ATP was measured in the MRC5 cell line with complete culture medium following compound treatment for 40 hours. The assay was performed in opaque white Kalypsys 1536-well plates. In the screen, tamoxifen and doxorubicin were used as positive controls. Library compounds were measured for their ability to cause acute toxicity in the cell line, as reflected by a decrease in intracellular ATP levels, in a concentration-dependent manner. Data were normalized to the controls for basal activity (DMSO only) and 100% inhibition (100 uM tamoxifen). AC50 values were determined from concentration-response data modeled with the standard Hill equation.
qHTS protocol for CellTiter Glo MRC5 cellular assay
[Step] [Parameter] [Value] [Description]
1. Reagent; 5 uL; 1500 MRC5 cells/well
2. Time; 5 hr; 37 °C incubation
4. Controls; 23 nL; Tamoxifen 0.34 uM to 100 uM & Doxorubicin 0.02 nM to 100 uM
5. Time; 40 hr; 37 °C incubation
6. Reagent; 5 uL; CellTiter Glo reagent
7. Time; 20 min; Room Temperature
8. Detection; Luminescence; Viewlux plate reader
Keywords: cell viability, cytotoxicity, MRC5 cell line, luminescence, NTPHTS, NTPHTS_NCGC, NIEHS, EPA, DSSTox, MLSMR, MLSCN, NIH Roadmap, qHTS, NCGC
For `NC1=NC(S)C2N=CN=C2N1` (stereo not given), the Potency is greater than 92 µM.
With `CCCCCCCCO` the figure was greater than 92 µM; with `CCCCOCCO`, greater than 92 µM; with `Nc1ccc(Cl)cc1Cl`, greater than 92 µM.
Consider `C=CCc1ccc(OC)c(OC)c1`, for which the Potency is greater than 92 µM.
On to `O=S(=O)(O)c1ccccc1`, for which the Potency is greater than 92 µM.
With `O=C(O)CC(C(=O)O)C(CC(=O)O)C(=O)O` (stereo not given), the Potency is greater than 92 µM.
Regarding `COC(=O)c1ccc(C=O)cc1`, the Potency is greater than 92 µM.
In the case of `Cc1c(N=C=O)cccc1N=C=O` it was greater than 92 µM.
In the case of `CC12CCC(CC1=O)C2(C)C` (stereo not given) it was greater than 92 µM; in that of `CCO`, greater than 92 µM; in that of `COc1cc(/C=C/c2ccccc2)oc(=O)c1`, greater than 92 µM.
In the case of `C=Cc1ccccc1Cl` it was greater than 92 µM; in that of `Clc1cc(Cl)c(Cl)c(Cl)c1Cl`, greater than 92 µM; in that of `COC(=O)CCCCC(=O)OC`, greater than 92 µM.
As for `CC1=CC(C)(C)Nc2ccccc21`, the Potency is greater than 92 µM.
In the case of `CC1=C2[C@H](/C=C(\C)C(=O)O)CC[C@@H](C)[C@H]2CC1` it was greater than 92 µM.
In the case of `Cc1ccccc1C` it was greater than 92 µM; in that of `C=CCOC(=O)c1ccccc1C(=O)OCC=C`, greater than 92 µM.
With `COC(=O)c1ccc(C)cc1` the figure was greater than 92 µM.
Take `O=NO`: the Potency is greater than 92 µM.
With `c1ccc2c(c1)[nH]c1ccccc12` the figure was greater than 92 µM; with `C1OCOCO1`, greater than 92 µM; with `COc1ccc2nc(N)sc2c1`, greater than 92 µM.
In the case of `O=C(O)c1ccccc1` it was greater than 92 µM; in that of `S=C1NC=NC2N=CNC12` (stereo not given), greater than 92 µM; in that of `Cc1ccc(N)c([N+](=O)[O-])c1`, greater than 92 µM.
In the case of `c1ccc2scnc2c1` it was greater than 92 µM; in that of `CCO[Si](CCCN)(OCC)OCC`, greater than 92 µM.
With `C/C=C\c1ccc(OC)cc1`, the Potency is greater than 92 µM.
With `CN(C)CCCCCCN(C)C` the figure was greater than 92 µM; with `O=C(O)c1ccccc1C(c1ccc(O)cc1)c1ccc(O)cc1`, greater than 92 µM; with `Cc1ccc([N+](=O)[O-])c(C)c1`, greater than 92 µM.
As to `CCCCCCCCCCCCCC(=O)O`, the Potency is greater than 92 µM.
In the case of `C=CC(=C)CCC=C(C)C` it was greater than 92 µM; in that of `C=CC(=O)OCCOCCOCCOCCOC(=O)C=C`, 41.6 µM (active).
As for `COc1c2ccoc2cc2oc(=O)ccc12`, the Potency was greater than 92 µM.
With `O=C(O)c1ccc(O)cc1O` the figure was greater than 92 µM.
In the case of `CCC(O)OC(O)CC` (stereo not given) it was greater than 92 µM; in that of `CCCCCCCCCCCC(=O)O`, greater than 92 µM.

Values taken from PubChem BioAssay (NCATS).
